# Source: PubChem (National Center for Advancing Translational Sciences (NCATS))
# TDP1 cell CPT: growth inhibition of DT40 Tdp1-/-;hTDP1 cells with camptothecin (screen for TDP1 inhibitors) | chicken DT40 Tdp1-/-;hTDP1 cells + 20 nM CPT, ATP luminescence, 48 h | Potency, µM (doses to about 46.2 µM), for inactives: at the top dose activity change, negative = growth inhibition, most hits filed as inhibitors | hit rate 12% among 420,000; note: potency is the fitted concentration of half-maximal effect; nearly all actives have a fitted effect of over 55% in size
#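 Cell growth measured by CellTiter-Glo luminescence after a minimum 48 h, 37 C compound exposure with 20 nM CPT in Tdp1-knockout DT40 cells stably expressing hTDP1, seeded 400/well; qHTS titration format.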
# TDP1 cell noCPT: qHTS for Inhibitors of human tyrosyl-DNA phosphodiesterase 1 (TDP1): qHTS in cells in absence of CPT. hit rate 15% among 420,000. DT40 Tdp1-/- hTDP1 cells, no CPT, ATP luminescence, 48 h. AID 686978, 2013. Potency, µM (top dose mostly 46.2 µM), for inactives: top-dose activity change, negative = growth inhibition, hits mostly inhibitors; note: potency is the fitted concentration of half-maximal effect; nearly all actives have a fitted effect of over 55% in size
#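 Chicken DT40 Tdp1-/- cells stably complemented with human TDP1 were seeded at 400 cells/well with DMSO in place of 20 nM camptothecin. After compound pinning, cells grew at least 48 hr at 37 °C; viability read by CellTiter-Glo luminescence.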
# HT1080 IDH1KD tx: HT-1080 IDH1 knockdown cell toxicity (counter line); HT-1080 IDH1 knockdown viability, ATP luminescence, 48 h; Potency, µM (highest dose often 46.1 µM), inactives show top-dose activity, negative = toxicity, hits mostly cytotoxic; hit rate 2% among 360,000; AID 686971;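 note: potency is the fitted concentration of half-maximal effect; 0% = DMSO wells and -100% = cell-free medium wells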
#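 % activity derives from luminescence (CellTiter-Glo), normalised to DMSO and no-cell wells. HT-1080-IDH1KD cells, 750/well, had 48 h compound exposure at 37 °C.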
# IL1B secr inh: inhibitors of inflammasome signaling (IL-1 beta secretion) | THP-1 LPS/ATP IL-1B secretion, AlphaLISA, 16 h; stronger effect = lower value | activity change, % at 57.5 µM | hit rate 4.7% among 360,000 | AID 743279; in the data active = activity change below about -50%; inconclusive = mostly about -30% to -49%
#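 THP-1 cells pretreated 1 hr with compounds (up to 57.5 uM final), then stimulated with LPS (250 ng/mL final) plus ATP (1.25 mM final); secreted IL-1B measured by AlphaLISA after 16 hr, decreased signal indicating inhibition.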
# HT1080-NT tox: kills 2HG-producing HT-1080-NT fibrosarcoma cells; HT-1080-NT fibrosarcoma viability, CellTiter-Glo ATP luminescence, 48 h; Potency, µM (highest dose often 46.1 µM), for inactives: at the top dose activity, negative = less viability, hits mostly cytotoxic; hit rate 1.6% among 360,000;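 note: NT is the 2HG producing partner of a matched IDH1 knockdown line; potency is the fitted concentration of half-maximal effect; 0% = DMSO-treated cells and -100% = media-only wells without cells; nearly all actives have a fitted effect of over 55% in size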
#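 Fibrosarcoma NT cells, 750 per well in 5% FBS RPMI, were exposed to compound for 48 hours. Viability: CellTiter-Glo luminescence.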
# The depositor's hits bear a star; i = inactive; ? = inconclusive; / = no result shown; [ ] = remark or other dose. This is a sample that favours compounds with a hit; in the whole collection about 19% have one here. Unless noted, calls come from the whole dose curve; as a rule, active = well fitted curve in the direction sought with a large enough effect; inconclusive = small, poorly fitted or top-dose-only effect, or another doubt; inactive = no such curve, though single readings can be large; an effect the other way counts as inactive or inconclusive. Unless noted, % is set by controls: 0 for no effect and ±100 for the full control effect.
SMILES,TDP1 cell CPT,TDP1 cell noCPT,HT1080 IDH1KD tx,IL1B secr inh,HT1080-NT tox
CCCCc1nc2cc(C(=O)N3CCCCC3CCNC(C)=O)ccc2o1 (centres undefined),?,?,13.4%,15.8,10.4%
Cc1ccc(-n2c(=O)[nH]c3cc(C(=O)NCCc4ccccc4)ccc3c2=O)cc1,1.3%,-24.9%,/,/,/
CCC(O)CNC(=O)NC(=C(Cl)Cl)c1ccc(C)c(F)c1 (centres undefined),?,10.3µM*,-12.3%,-72.7*,-4.2%
Nc1nc(NCc2ccco2)nc(Nc2cccc(F)c2)c1[N+](=O)[O-],2.5%,6.0%,7.8%,-1.9,8.9%
COCCCNC(=O)c1ccc2c3c(onc13)-c1ccccc1C2=O,7.31µM*,14.6µM*,?,-98.0*,?
Cc1ccc(C2c3c(-c4ccccc4O)n[nH]c3C(=O)N2CCCO)cc1 (centres undefined),18.4µM*,29.1µM*,/,/,/
CCc1ccc(/C=C2\SC(=S)N(CCCC(=O)Nc3ccccn3)C2=O)cc1,?,?,6.2%,-13.0,5.5%
Cc1oc(-c2cccs2)nc1CNC[C@H]1O[C@@H](n2cnc(C(N)=O)n2)[C@H](O)[C@@H]1O,-4.5%,-4.3%,0.4%,-10.5,-5.1%
COc1ccc(/C=C/C(=O)OCC(=O)NCc2ccccc2Cl)cc1OC,-21.1%,-21.1%,15.3%,10.5,10.4%
O=C(Cc1ccccc1[N+](=O)[O-])NCCCc1ccccc1,16.4µM*,?,-16.0%,0.7,-14.7%
CCOC(=O)C1(CCOC)CCN(Cc2ccc(COC)o2)CC1,0.3%,-29.4%,1.9%,10.3,-3.9%
Cc1ncc([N+](=O)[O-])n1Cc1ccc(F)cc1,3.5%,?,?,-9.2,1.6%
Fc1ccccc1-c1csc(=Nc2cccnc2)n1CCCn1ccnc1,25.9µM*,16.4µM*,-8.4%,?,-1.5%
O=C(NC1CCCCCC1)c1ccc2c(c1)sc1nc(-c3ccccc3)cn12,9.2µM*,16.4µM*,/,/,/
CCOCCCNC(=O)c1cc(Cl)c(NC(=O)C2=C(C)OCCS2)cc1OC,?,11.6µM*,-0.5%,-18.2,0.2%
Cc1ccc(NS(=O)(=O)c2ccccc2[N+](=O)[O-])cc1C,?,5.8%,3.4%,20.6,-0.8%
CCOC(=O)c1cnc2c(ccc3ccccc32)c1Nc1cccc(OC)c1,?,25.9µM*,/,/,/
COc1cccc(-c2cn3c(n2)sc2cc(C(=O)NCCCc4ccccc4)ccc23)c1,6.51µM*,4.61µM*,/,/,/
C[n+]1c(/C=C/c2ccc(N)cc2)sc2ccccc21,17.8µM*,?,/,/,/
O=S(=O)(NCc1nc2cccnc2n1Cc1ccccc1Cl)c1ccc2c(c1)CCCC2,?,16.4µM*,/,/,/
COc1ccc(S(=O)(=O)N2CCN(c3ccccc3)CC2)cc1-c1noc(C)n1,11.2%,-9.2%,/,/,/
N#Cc1ccccc1S(=O)(=O)NC(=O)[C@H]1O[C@@H](n2cnc3c(N)ncnc32)[C@H](O)[C@@H]1O,?,13µM*,14.0%,0.0,17.5%
CCOc1ccc(CN(C)CC(=O)NCc2ccc(F)cc2)cc1,?,20.6µM*,-1.4%,4.9,4.0%
CN(C)CCN(C(=O)c1ccc2c(c1)OCCO2)c1nc2c(Cl)cccc2s1,-18.9%,-23.3%,-6.0%,1.4,3.2%
O=C(/C=C/c1ccccc1)c1ccc2c(c1)OCCCCO2,-29.4%,?,12.4%,-78.2*,5.0%
SMILES,TDP1 cell CPT,TDP1 cell noCPT,HT1080 IDH1KD tx,IL1B secr inh,HT1080-NT tox
O=C(CN1CCN(Cc2ccc(Cl)cc2)CC1)N/N=C/c1ccccc1F,?,?,-7.5%,0.0,-5.0%
CCC(CO)Oc1cc(NCc2ccccn2)c2ncn(C(C)C)c2c1 (centres undefined),-21.0%,-7.3%,0.6%,4.4,0.4%
CCc1ccc(NC(=O)CCc2c(C)n(C)c3cc(-c4ccccc4C)nn3c2=O)cc1,-28.6%,-28.0%,/,/,/
CN(C)NC1=CC(=[N+]2CCCC2)CC(C)(C)C1,10.7%,?,2.1%,6.0,4.5%
CC(C)c1ccc(/C=C/c2[nH]c(=O)[nH]c(=O)c2[N+](=O)[O-])cc1,-25.3%,?,?,-82.0*,-1.8%
O=C(Nc1ccc(F)cc1)[C@H](CSCc1ccccc1)N1Cc2ccccc2C1=O,-25.4%,-21.1%,/,/,/
COc1cc(-c2cnc3c(NC=O)cc(-c4cccc(C(=O)NCCN(C)C)c4)cn23)cc(OC)c1OC,?,14.6µM*,-0.9%,129.1,5.2%
Cc1ccc(NC(=S)c2nc3ccccc3[nH]2)cc1,13µM*,10.3µM*,-22.7%,-5.8,-9.6%
O=C(Nc1cccc2ccccc12)c1ccc2sc([C@H]3C[C@H](O)[C@@H](CO)O3)nc2c1,?,?,-1.7%,4.6,-0.9%
CCCCNC(=O)C1(C)CCN1C(=O)c1cccc(OC(F)(F)F)c1 (centres undefined),-12.3%,-18.6%,0.5%,2.4,-3.5%
CN1CC(COCc2ccccc2)Oc2ccccc2S1(=O)=O (centres undefined),?,-22.5%,1.7%,20.4,-1.9%
Cc1ccc(-c2csc(-c3nc(-c4ccc(Br)s4)cs3)n2)cc1,2.5%,-5.4%,/,/,/
O=C(NCc1ccccc1)c1onc(CSc2ccccc2)c1C(=O)NCC1CC1,13µM*,20.6µM*,-0.9%,-52.2*,-15.5%
O=c1[nH]c2ccccc2cc1CN(Cc1cccnc1)S(=O)(=O)c1ccc(Cl)cc1,?,25.9µM*,-15.5%,-60.6*,-12.8%
O=C(O)CCCC(=O)N1CCc2cc(S(=O)(=O)NCc3ccc(F)cc3)ccc21,3.5%,-12.5%,2.1%,73.8,7.7%
Cc1cc(C)n2nc(C(=O)OCC(=O)NNC(=O)c3ccccc3)nc2n1,0.4%,4.1%,-1.3%,9.6,-0.1%
Cc1ccc(-n2nc(C)c3nc(CCC(=O)Nc4cccc(F)c4)c(=O)n(C)c32)cc1,-13.8%,-6.0%,/,/,/
CC(C)(C)OC(=O)C[C@H]1C/C=C\C[C@H](CC(=O)N(CCO)Cc2ccccc2)C(=O)NC[C@H](c2ccccc2)OC1=O,16.4µM*,?,1.5%,-20.8,27.3%
COc1cc(CN2CCOc3ccc(C(O)c4cccnc4)cc3C2)cc(OC)c1 (centres undefined),19.1%[9.04 µM],-16.8%,/,/,/
